# Key:
# [1] = system: Vero E6 infected with SARS-CoV-2; assay: morphology score (similarity to uninfected cells); higher = more like uninfected cells; settings: 24 h
# [2] = system: Vero E6 infected with SARS-CoV-2; assay: SARS-CoV-2 infection rate relative to infected DMSO; higher = more infection, active = 60 or less; settings: 24 h
SMILES,morphology score [1],SARS-CoV-2 infection rate [2]
Cn1c(Nc2ccc(C(F)(F)F)cc2)nc2cc(Oc3ccnc(-c4ncc(C(F)(F)F)[nH]4)c3)ccc21 (10 µM),-0.041,100% (inactive)
CSc1nc2ccc3nc(NC(=O)C(c4ccccc4)c4ccccc4)sc3c2s1 (10 µM),0.0833,94.5% (inactive)
C=C[C@]1(C)C[C@@H](OC(=O)CS[C@@H]2C[C@H]3CC[C@@H](C2)N3C)[C@]2(C)[C@H](C)CC[C@]3(CCC(=O)[C@H]32)[C@@H](C)[C@@H]1O [retapamulin] (10 µM),0.0286,109% (inactive)
O=C(O)C1=CCCN(CCOC(c2ccc(C(F)(F)F)cc2)c2ccc(C(F)(F)F)cc2)C1 (10 µM),0.0171,103% (inactive)
CO[C@@]1(NC(=O)CSCC#N)C(=O)N2C(C(=O)O)=C(CSc3nnnn3C)CS[C@@H]21 [cefmetazole] (10 µM),0.148,98.5% (inactive)
CC[C@H]1[C@@H]2C[C@H]3[C@@H]4N(C)c5ccccc5[C@]45C[C@@H]([C@@H]2[C@H]5O)N3[C@@H]1O [ajmaline] (10 µM),-0.0982,106% (inactive)
CN(C)c1nc(N)c(C(=O)Nc2cccnc2)nc1Cl (10 µM),0.226,79% (inactive)
O=C(O[C@H]1[C@H](OC(=O)c2cccnc2)[C@@H](OC(=O)c2cccnc2)[C@H](OC(=O)c2cccnc2)[C@@H](OC(=O)c2cccnc2)[C@H]1OC(=O)c1cccnc1)c1cccnc1 [inositol-hexanicotinate] (10 µM),0.0225,109% (inactive)
CCC(CO)(C(=O)OC1CC2CCC(C1)[N+]2(C)C)c1ccccc1 (centres undefined) [troventol] (10 µM),-0.023,106% (inactive)
CC(=O)OC/C=C(C)/C=C/C=C(C)/C=C/C1=C(C)CCCC1(C)C [retinyl-acetate] (10 µM),-0.227,113% (inactive)
CCOC(=O)c1ccc(OCCC2CCN(c3ccc(C)nn3)CC2)cc1 [pirodavir] (10 µM),0.0282,104% (inactive)
COc1ccc(/C=C/C(=O)Nc2ccccc2C(=O)O)cc1OC [tranilast] (10 µM),0.0917,108% (inactive)
CN(C)CCN(Cc1cccs1)c1ccccn1 [methapyrilene] (10 µM),-0.165,113% (inactive)
CC(C)=CCC[C@]1(C)C=Cc2c(O)c3c(c(CC=C(C)C)c2O1)O[C@]12C(=C[C@@H]4C[C@H]1C(C)(C)O[C@@]2(C/C=C(/C)C(=O)O)C4=O)C3=O [gambogic-acid] (10 µM),0.0235,106% (inactive)
Nc1ncnc2[nH]nc(Nc3ccc(F)cc3)c12 (0.833333 µM),-0.00281,95.5% (inactive)
CCCC(C)NC(=O)c1ccc(Cl)c(Cl)c1 (centres undefined) (10 µM),-0.46,119% (inactive)
O=C(/C=C/c1ccc2c(c1)OCO2)N1CCCCC1 [ilepcimide] (10 µM),0.197,95.5% (inactive)
Oc1cc2c(cc1O)[C@H]1c3ccccc3CN[C@@H]1CC2 (racemic) [dihydrexidine] (10 µM),-0.0209,101% (inactive)
O=C(O)/C=C1\CCCc2ccccc2[C@H]1O (racemic) (10 µM),0.0116,100% (inactive)

SMILES,morphology score [1],SARS-CoV-2 infection rate [2]
O=C(c1ccc(F)c(F)c1Nc1ccc(I)cc1F)N1CC(O)([C@@H]2CCCCN2)C1 [cobimetinib] (0.833333 µM),-0.272,116% (inactive)
N#C/C(=C1/SCC(c2ccccc2Cl)S1)n1ccnc1 (centres undefined) [lanoconazole] (10 µM),0.0956,99.5% (inactive)
CCC(=O)O[C@@H]1CC(=O)O[C@H](C)C/C=C/C=C/[C@H](OC(C)=O)[C@H](C)C[C@H](CC=O)[C@H](O[C@@H]2O[C@H](C)[C@@H](O[C@H]3C[C@@](C)(OC(C)=O)[C@@H](OC(=O)CC)[C@H](C)O3)[C@H](N(C)C)[C@H]2O)[C@H]1OC [miocamycin] (10 µM),-0.0251,110% (inactive)
O=C1NC(=O)/C(=C/c2ccc3c(c2)OC(F)(F)O3)S1 (10 µM),-0.0969,106% (inactive)
O=C(COc1ccc(C(=O)c2ccccc2)cc1)NC1CCN(Cc2ccccc2)CC1 [adiporon] (10 µM),0.0636,106% (inactive)
CC(=O)[C@@]1(O)CC[C@H]2[C@@H]3C=C(Cl)C4=CC(=O)[C@@H]5C[C@@H]5[C@]4(C)[C@H]3CC[C@@]21C (10 µM),0.204,109% (inactive)
Oc1ccc(/C=C/c2cc(O)cc(O)c2)cc1 [resveratrol] (10 µM),0.0102,104% (inactive)
CN(C)CC/C=C1\c2ccccc2CSc2ccccc21 [dosulepin] (10 µM),0.188,99.5% (inactive)
NC(=O)C1=CN([C@@H]2O[C@H](COP(=O)(O)OP(=O)(O)OC[C@H]3O[C@@H](n4cnc5c(N)ncnc54)[C@H](O)[C@@H]3O)[C@@H](O)[C@H]2O)C=CC1 [coenzyme-I] (10 µM),0.00507,103% (inactive)
CCN(CC)CCCCNc1ncc2cc(-c3c(Cl)cccc3Cl)c(NC(=O)NC(C)(C)C)nc2n1 (0.833333 µM),0.085,117% (inactive)
NCCCC[C@@H]1NC(=O)[C@@H](Cc2c[nH]c3ccccc23)NC(=O)[C@H](c2ccccc2)NC(=O)[C@@H]2C[C@@H](OC(=O)NCCN)CN2C(=O)[C@H](Cc2ccccc2)NC(=O)[C@H](Cc2ccc(OCc3ccccc3)cc2)NC1=O [pasireotide] (10 µM),-0.0469,104% (inactive)
CC(=O)OCC(=O)[C@@]1(O)CC[C@H]2[C@@H]3CCC4=CC(=O)CC[C@]4(C)[C@H]3[C@@H](O)C[C@@]21C [hydrocortisone-acetate] (10 µM),-0.00868,110% (inactive)
CN(Cc1cc(Br)cc(Br)c1N)C1CCCCC1 [bromhexine] (10 µM),-0.0228,102% (inactive)
Cc1c(C)c(NCC(=O)N(C)C2CCN(Cc3ccc(C(N)=O)cc3)CC2)c(C)c(C)c1N (10 µM),0.211,91% (inactive)
O=C(O)c1ccc(OCCn2ccnc2)cc1 [dazoxiben] (10 µM),0.196,99% (inactive)
Cc1nc(Nc2ccc(F)cc2)nc(N2CCc3ccccc3C2C)c1C (centres undefined) [revaprazan] (10 µM),0.59,42.5% (active)
NC(=O)[C@@H]1CC[C@@H]2CN1C(=O)N2OS(=O)(=O)O [avibactam] (10 µM),0.0638,108% (inactive)
Cc1cc(CN2CCN(c3c(Br)cnc4nc(-c5ccc(N6CCN(C)CC6)cc5)[nH]c34)CC2)no1 (10 µM),0.247,116% (inactive)
CN(C)CC[C@H](CSc1ccccc1)Nc1ccc(S(=O)(=O)NC(=O)c2ccc(N3CCN(Cc4ccccc4-c4ccc(Cl)cc4)CC3)cc2)cc1[N+](=O)[O-] (10 µM),0.105,108% (inactive)

SMILES,morphology score [1],SARS-CoV-2 infection rate [2]
COC(=O)C1=C(C)NC(C)=C(C(=O)OCC(C)C)C1c1ccccc1[N+](=O)[O-] (centres undefined) [nisoldipine] (0.833333 µM),-0.0369,112% (inactive)
CCCCCCNC(=O)Nc1ccc(S(=O)(=O)Nc2ccc(CCNC[C@H](O)COc3ccc(O)cc3)cc2)cc1 (10 µM),-0.167,112% (inactive)
CO/N=C(\C(=O)N[C@@H]1C(=O)N2C(C(=O)O)=CCS[C@H]12)c1csc(N)n1 [ceftizoxim] (10 µM),-0.0509,102% (inactive)
Cc1n[nH]c2ccc(-c3cncc(OC[C@@H](N)Cc4ccccc4)c3)cc12 (10 µM),0.111,92.5% (inactive)
OC[C@H]1OC(O)[C@H](O)[C@@H](O)[C@@H]1O (some centres undefined) [dextrose] (10 µM),-0.00495,110% (inactive)
CCCCCCCCCCCCCCCCCCCCCCCCC(=O)O [pentacosanoic-acid] (10 µM),0.211,96% (inactive)
Cc1ccc(-c2cc(C(F)(F)F)nn2-c2ccc(S(N)(=O)=O)cc2)cc1 [celecoxib] (10 µM),0.193,102% (inactive)
C=CCSCC1Nc2cc(Cl)c(S(N)(=O)=O)cc2S(=O)(=O)N1 (centres undefined) [althiazide] (10 µM),-0.00232,98% (inactive)
O=C(O)c1cc2occc2[nH]1 (10 µM),-0.103,109% (inactive)
COc1ccc(NC(=O)c2ccc(-c3ccc(-c4noc(C)n4)cc3C)cc2)cc1OCCN(C)C (0.833333 µM),0.282,53% (active)
O.O=[Si]=O.O=[Si]=O.O=[Si]=O.O=[Si]=O.[O]=[Mg].[O]=[Mg].[O]=[Mg] (10 µM),0.0643,104% (inactive)
C[C@@H](c1ncncc1F)[C@](O)(Cn1cncn1)c1ccc(F)cc1F [voriconazole] (10 µM),0.0199,101% (inactive)
Cc1cc(-c2nc3cc(F)ccc3s2)ccc1NC(=O)[C@@H](N)CCCCN [phortress] (10 µM),-0.32,120% (inactive)
O=C(c1ccc(CN2CCOCC2)cc1)N1CCN(C2CC2)CC1 [bavisant] (10 µM),-0.0555,100% (inactive)
COc1ccccc1N1CCN(CCN(C(=O)C2CCCCC2)c2ccccn2)CC1 (10 µM),0.0947,118% (inactive)
N#Cc1cccc(C(=O)Nc2cc(-c3ccccc3)nn2-c2ccccc2)c1 (10 µM),-0.166,104% (inactive)
Cc1cccc(Nc2ccncc2S(=O)(=O)NC(=O)NC(C)C)c1 [torasemide] (10 µM),0.215,102% (inactive)
CC(C)Oc1ccc2c(=O)c3cc(C(=O)O)ccc3oc2c1 (10 µM),0.0971,100% (inactive)
CN1CCc2nc(C(=O)N[C@@H]3C[C@@H](C(=O)N(C)C)CC[C@@H]3NC(=O)C(=O)Nc3ccc(Cl)cn3)sc2C1 [edoxaban] (10 µM),0.0662,94.5% (inactive)

# — the supplement of paper PMC13380429
